DT40 TDP1 no CPT: qHTS for Inhibitors of human tyrosyl-DNA phosphodiesterase 1 (TDP1): qHTS in cells in absence of CPT; DT40 Tdp1-/- hTDP1 cells, no CPT, ATP luminescence, 48 h; Potency, µM (series often up to 46.2 µM), without a hit: at the highest dose activity change, negative = growth inhibition, usual class: inhibitors; 15% of 420,000 active; AID 686978, 2013; further: potency means the concentration at half of the fitted maximal effect; nearly all actives have a fitted effect of over 55% in size
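Cells were dispensed at 400 per well, compounds added by pin tool, plates incubated ≥48 hr at 37 °C, then CellTiter-Glo added for 30 min at room temperature before luminescence reading. Line: DT40 Tdp1-/- complemented with hTDP1; camptothecin omitted.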
HT1080 IDH1KD tx: kills HT-1080 cells with IDH1 knockdown; 2% of 360,000 active; Potency, µM (highest dose often 46.1 µM), for inactives: top-dose activity, negative = toxicity, usual class: cytotoxic; HT-1080 IDH1 knockdown viability, ATP luminescence, 48 h;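 further: potency means the concentration at half of the fitted maximal effect; 0% = DMSO wells and -100% = cell-free medium wells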
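Viability of IDH1-knockdown HT-1080 fibrosarcoma cells was assessed by CellTiter-Glo after 48 h at 37 °C with titrated compound; concentration-effect curves were classified by fit quality and response size.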
DT40 TDP1 CPT: growth inhibition of DT40 Tdp1-/-;hTDP1 cells with camptothecin (screen for TDP1 inhibitors); chicken DT40 Tdp1-/-;hTDP1 cells + 20 nM CPT, ATP luminescence, 48 h; Potency, µM (doses to about 46.2 µM), without a hit: at the top dose activity change, negative = growth inhibition, hits mostly inhibitors; 12% of 420,000 active; AID 686979; further: potency means the concentration at half of the fitted maximal effect; nearly all actives have a fitted effect of over 55% in size
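Chicken DT40 Tdp1-/- cells stably complemented with human TDP1 were seeded at 400 cells/well in medium containing 20 nM camptothecin, exposed to pin-transferred compounds, and grown at 37 °C for at least 48 hr. Viability was read as ATP luminescence.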
HT1080-NT tox: kills 2HG-producing HT-1080-NT fibrosarcoma cells; Potency, µM (series often up to 46.1 µM), for the others: top-dose activity, negative = less viability, most hits filed as cytotoxic; HT-1080-NT fibrosarcoma viability, CellTiter-Glo ATP luminescence, 48 h; 1.6% of 360,000 active;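 further: NT is the 2HG producing partner of a matched IDH1 knockdown line; potency means the concentration at half of the fitted maximal effect; 0% = DMSO-treated cells and -100% = media-only wells without cells; nearly all actives have a fitted effect of over 55% in size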
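Viability of the 2HG-overproducing fibrosarcoma line after 48 hours of compound exposure at 37 degrees C was determined by luminescence with CellTiter-Glo, and concentration-effect curves were then fitted and categorized.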
IL1B secr inh: inhibitors of inflammasome signaling (IL-1 beta secretion); activity change, % at 57.5 µM; AID 743279; THP-1 LPS/ATP IL-1B secretion, AlphaLISA, 16 h; active compounds read low; 4.7% of 360,000 active; in the data active means activity change below about -50%; inconclusive means mostly about -30% to -49%
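THP-1 cells pretreated 1 hr with compounds (up to 57.5 uM final), then stimulated with LPS (250 ng/mL final) plus ATP (1.25 mM final); secreted IL-1B measured by AlphaLISA after 16 hr, decreased signal indicating inhibition.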
* hit, by the source's call; ? = inconclusive; nt = not tested or not shown; [ ] = dose if it differs, or a comment. Compounds with a hit are over-represented: about 19% of the library has one in this group of screens. Unless noted, the call rests on the fitted dose curve; in most records, active means well fitted curve in the direction sought with a large enough effect; inconclusive means small, poorly fitted or top-dose-only effect, or another doubt; inactive means no such curve, though single readings can be large; an effect the other way counts as inactive or inconclusive. Unless noted, on the % scale 0 is the no-effect control and ±100 the full control effect.

SMILES	DT40 TDP1 no CPT	HT1080 IDH1KD tx	DT40 TDP1 CPT	HT1080-NT tox	IL1B secr inh
CCC(=O)N1CCc2cc(Br)cc(S(=O)(=O)CCC(=O)Nc3ccc(Cl)cc3)c21	-24%	nt	-16%	nt	nt
CCOC(=O)CSc1ncnc2c1sc1nc(N3CCOCC3)c3c(c12)CCCC3	-25%	19%	-8%	12%	1
COc1ccc(/C=N/Nc2cc(C)nc(N3CCOCC3)n2)cc1	?	1%	-8%	-1%	-7
Cc1ccc(C(=O)NCCc2ccc(Cl)cc2)cc1-n1c(C)nc2cccnc21	23µM*	nt	?	nt	nt
COc1ccc(Cn2c(=S)[nH]c3cc(OC)c(OC)cc3c2=O)cc1	?	?	14%	0%	-16
O=C(NCCc1cccs1)c1ccc(CS(=O)Cc2ccc(Cl)cc2)o1 (stereo not given)	0%	-3%	?	-12%	13
CC(C)(C)c1cc(NC(=O)C2(C)CCN2C(=O)C2(c3ccccc3)CCCC2)no1 (stereo not given)	15µM*	29%	15µM*	24%	13
CN(C)C(=O)c1ccc(NC(=O)c2cccc(S(=O)(=O)N3CCN(Cc4ccccc4)CC3)c2)cc1	18µM*	-7%	15µM*	-5%	-2
COc1cc(NC(=O)CSc2nc3c(C)ccc(C)c3cc2C)c(C(=O)O)cc1OC	0.37µM*	-3%	-7%	5%	14
CC1(c2nnnn2Cc2ccccc2)CCC(=O)N1c1ccc(N2CCOCC2)cc1 (stereo not given)	-22%	10%	-14%	-1%	-11
Cc1cc(C(=O)COc2ccc(F)cc2Br)c(C)n1C1CC1	10µM*	-11%	15µM*	-7%	?
O=C(N/N=C/c1cccc(NC(=O)c2ccc(Cl)cc2)c1)c1ccc(O)cc1	15µM*	-9%	?	-5%	?
COc1ccccc1N(CC(O)COc1c(C)cc(C)cc1C)S(=O)(=O)c1ccccc1 (stereo not given)	?	-5%	?	4%	-56*
Cc1nc(-c2ccccc2)cc(-c2ccccc2)n1	0%	-2%	2%	1%	27
CCCc1nn(C)c2c(=O)[nH]c(-c3cc(S(=O)(=O)N4CCN(C)CC4)ccc3OCC)nc12	-12%	-2%	-8%	13%	-13
Cc1cccc(-c2ccc3[nH]c4c(c3c2)CCN2C[C@H]3[C@H](C)ON(C)[C@H]3C[C@@H]42)c1	15µM*	?	?	?	-9
COc1ccc(NC(=O)Cn2c(=O)n(-c3ccc(OC)cc3)c(=O)c3ccc(C(=O)NCc4ccc(C)cc4)cc32)cc1	-2%	nt	?	nt	nt
O=C(c1ccc(COc2ccc(Cl)cc2Cl)o1)N1CCCC1	18µM*	-4%	-30%	-6%	-28
CCCCC(=O)NC(c1ccccc1Cl)c1c(O)ccc2ccccc12 (stereo not given)	?	?	?	?	-89*
Fc1ccc(/C=N/NC(=S)Nc2ccc(Cl)cc2)cc1F	23µM*	10%	?	12%	-5
COC(=O)c1ccc(NC(=O)CSc2nn3c(=O)c(C)nnc3s2)cc1	-29%	1%	-16%	-4%	11
CCCCNC(=O)C(CC)Sc1nnc(-c2cccc(F)c2)c(-c2cccc(F)c2)n1 (stereo not given)	?	nt	16µM*	nt	nt
CN(C)C(CNC(=O)c1cccc(C(F)(F)F)c1)c1ccco1 (stereo not given)	-15%	-2%	-5%	0%	18
COc1ccc2c(c1)sc1ncc(C(=O)NCc3cccc(C)c3)c(=O)n12	5%	nt	4%	nt	nt
COc1ccc(Cl)cc1-c1cc(C(=O)Nc2ccc(C(C)(C)C)cc2)[nH]n1	15µM*	?	21µM*	-24%	21
SMILES	DT40 TDP1 no CPT	HT1080 IDH1KD tx	DT40 TDP1 CPT	HT1080-NT tox	IL1B secr inh
Cc1cc(/C=N/NC(=O)C(O)(c2ccccc2)c2ccccc2)c(C)n1-c1ccccc1	?	-5%	?	-13%	-9
CC(C)NC(=O)CCCc1cn(C)c2ccccc12	-5%	13%	-15%	5%	-2
COc1ccccc1/C=C1\SC(=S)N(CCC(=O)Nc2nnc(C)s2)C1=O	-26%	-5%	?	0%	?
CCOC(=O)c1sc(=S)n(-c2ccc(Cl)cc2)c1SC	-7%	-7%	-11%	-3%	-5
Cc1ccc(Sc2c(C)nn(-c3ccccc3)c2OC(=O)CC(C)C)cc1	-27%	nt	-6%	nt	nt
Cc1nnc(-c2ccc(Oc3ccc(Cl)cc3)c([N+](=O)[O-])c2)o1	23µM*	0%	?	-2%	27
COc1ccc(C(=O)c2c(N)c(C(=O)Nc3cccc(OC)c3)c3ccccn23)cc1	-27%	nt	?	nt	nt
O=C(N/N=C/c1cccc2ccccc12)c1cccc(F)c1	0%	0%	0%	-1%	-63*
Cc1cc(C)c2c(=O)cc(CSc3nnc(-c4ccccc4)n3C)[nH]c2c1	-27%	nt	-21%	nt	nt
Cc1ccc2c(C)c(C(=O)N3CCN(Cc4ccc5c(c4)OCO5)CC3)oc2c1C	?	-27%	?	-11%	-78*
Cc1cc(C)n(CC(O)Cn2c3ccc(Br)cc3c3cc(Br)ccc32)c(=O)n1 (stereo not given)	?	?	-25%	?	-68*
C=CCN(CC=C)CCOc1cccc2ccccc12	?	-13%	-2%	-6%	-57*
COC(=O)c1ccc(NC(=O)c2ccc(NS(=O)(=O)c3cccc4cccnc34)cc2)cc1	-24%	-20%	-22%	-26%	2
Brc1ccc2nc(N3CCN(c4ccccc4)CC3)sc2c1	-4%	21%	3%	?	-74*
COc1cc(/C=C/C(=O)c2cccc([N+](=O)[O-])c2)cc(OC)c1OC	5.2µM*	?	5.8µM*	?	-61*
CCOc1ccc(C2=Nn3cnnc3SC2)cc1	-23%	-27%	?	-9%	3
Cc1cccc(C)c1-c1ccc(CN2C(CC(C)C)C(=O)N(Cc3cn(CCO)nn3)CCS2(=O)=O)cc1 (stereo not given)	?	-20%	?	-11%	-57*
COc1ccc(CNCCC(c2ccc3c(c2)OCO3)c2ccccc2OC)cc1 (stereo not given)	2.9µM*	nt	6.5µM*	nt	nt
O=C(Cc1ccc(Cl)cc1)NO	?	7%	?	-6%	nt
O=C(NNC1=Nc2ccccc2SC1)c1ccc(Cl)cc1	12µM*	?	6.5µM*	?	57
Cc1ccc(-n2ccnc2SCC(=O)N(CC(C)C)C2CCS(=O)(=O)C2)c(C)c1 (stereo not given)	18µM*	3%	?	-3%	-19
CS(=O)(=O)c1ccc(NC(=O)COc2ccccc2C(=O)Nc2ccccc2)cc1	?	nt	20µM*	nt	nt
O=C(CCNS(=O)(=O)c1ccc(F)c(Cl)c1)NCc1ccccc1F	4%	7%	-5%	7%	11
O=C(Cc1ccc(Br)cc1)Nc1ncc([N+](=O)[O-])s1	13µM*	?	?	?	-54*
CCOC(=O)O[C@]1(C(=O)COC(=O)CC)CC[C@H]2[C@@H]3CCC4=CC(=O)C=C[C@]4(C)[C@H]3[C@@H](O)C[C@@]21C	?	15%	?	14%	-28

Bioassay records: PubChem BioAssay, National Center for Advancing Translational Sciences (NCATS)
